Rows were chosen to be rich in hits. Some 21% of all compounds tested hit in one or more screens of this group.
Cycloheximide cs – affects cycloheximide protein synthesis inhibition readout, counter-screen; cell reporter, cycloheximide protein synthesis inhibition counterscreen; max response, %; hit rate 12% among 300,000; in the data active = max response mostly above about 13%, no sharp cut-off; inactive = mostly below about 14%; also: read at 38.3 µM for the half of the compounds with a filed dose; 0% is about no effect
Pf growth 96h – P. falciparum growth inhibition at 96 hour, primary screen for plastid delayed-death inhibitors | P. falciparum luciferase reporter growth, 96 h | Potency, µM (highest dose often 28.7 µM), without a hit: at the top dose activity change, negative = inhibition, actives largely listed as inhibitors | hit rate 6.9% among 320,000 | AID 504834; active = well fitted inhibition curve with a large enough effect; inconclusive = small, poorly fitted or top-dose-only effect, or another doubt; inactive = no such curve, though single readings can be large or run the other way; also: potency is read from the fitted curve at half-maximal effect; % is scaled to controls: 0 for no effect and ±100 for the full control effect
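Readout is luminescence from an integrated firefly luciferase in P. falciparum. Red cells, 2% hematocrit and 0.05% parasitemia final, were cultured with compound through two parasite generations (96 hours) at 37 C, 5% CO2.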
NS1 function inh – inhibitors of influenza NS1 protein function | Potency, µM (top dose mostly 46.1 µM), for inactives: at the highest dose activity, positive = more growth | AID 2326 | hit rate 0.4% among 270,000; also: potency is read from the fitted curve at half-maximal effect; actives are rising curves; nearly all actives have a fitted effect of over 50% in size
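S. cerevisiae expressing influenza A NS1, grown in glucose, washed, then diluted 1:100 into pH 6.0 -URA galactose medium with 23 nl compound. Growth recovery read as OD600; NS1-free strain serves as control.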
SARS PLP yeast – SARS-CoV PLP inhibition in yeast | Potency, µM (doses to about 32.9 µM), without a hit: top-dose activity, positive = growth rescue, hits mostly activators | hit rate 0.19% among 330,000 | S. cerevisiae expressing SARS-CoV PLpro, growth rescue; also: potency is read from the fitted curve at half-maximal effect; 0% is about no effect; nearly all actives have a fitted effect of over 55% in size
Shiga inhibitor – blocks Shiga toxin action in Vero cells. Vero cells, Shiga toxin protein synthesis inhibition reporter. hit rate 9.2% among 290,000. inhibition, % at 38.7 µM; in the data active = inhibition mostly above about 28%, no sharp cut-off; inactive = mostly below about 43%; also: 0% is about no effect
Pf growth 48h – inhibits P. falciparum growth in the first generation, 48 h | P. falciparum luciferase growth in erythrocytes, 48 h | Potency, µM (top dose mostly 28.7 µM), for the others: top-dose activity change, negative = inhibition, hits mostly inhibitors | hit rate 5.9% among 310,000; active = well fitted inhibition curve with a large enough effect; inconclusive = small, poorly fitted or top-dose-only effect, or another doubt; inactive = no such curve, though single readings can be large or run the other way; also: potency is read from the fitted curve at half-maximal effect; % is scaled to controls: 0 for no effect and ±100 for the full control effect
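Read-out is firefly luciferase luminescence from an integrated reporter in P. falciparum, so falling signal marks reduced parasite growth. Infected erythrocytes were at 2% hematocrit and 0.1% parasitemia (final) in Albumax-supplemented RPMI 1640.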
Active calls of the source: *; i = inactive; ? = inconclusive; nt = not tested or not shown; [ ] = dose if it differs, or a comment. Unless noted, calls follow the shape of the full dose curve.

SMILES	Cycloheximide cs	Pf growth 96h	NS1 function inh	SARS PLP yeast	Shiga inhibitor	Pf growth 48h
CC(C)CC(=O)Nc1nnc(CCc2ccccc2)s1	10	-1%	-6%	-1%	3	35%
CCCCn1cnc2c1c(=O)n(CC(=O)c1cc(C)n(C)c1C)c(=O)n2CC(C)C	-1	12µM*	-2%	-5%	-20	nt
COc1ccc(NC(=O)CN(C)C(=O)c2cccc(-n3cccc3)c2)cc1	nt	-3%	nt	3%	nt	0%
COc1ccccc1C(=O)N1N=C(c2ccc(NS(C)(=O)=O)cc2)CC1c1cccs1 (configuration not stated)	1	15%	-2%	-1%	-5	-7%[0.00184 µM]
Cc1ccc(C(=O)N2CCCC(Nc3ccc(F)c(F)c3)C2)cn1 (configuration not stated)	1	12µM*	6%	0%	-7	-1%
NC(CS)C(=O)O (configuration not stated)	nt	-8%	nt	nt	nt	4.3µM*
O=C(c1ccccc1)c1ccc(OCC(O)CNC2CCCc3ccccc32)cc1 (configuration not stated)	-9	10µM*	9%	-17%	-10	?
Cc1cc(C)n(-c2ccc(S(=O)(=O)N3CCCC3)cc2[N+](=O)[O-])n1	2	-16%	4%	1%	11	-21%
Cc1cc(C)n(-c2ccc(C(=O)Nc3ccc(C)c(S(=O)(=O)N4CCOCC4)c3)cc2)n1	10	?	0%	0%	8	?
CCSc1ccc(-c2ccc(C)cc2)nn1	28*	446%	nt	3%	65*	i
Cc1ccc(CNC(=O)CSc2nnc3n2CCCCC3)cc1	nt	-26%	nt	-2%	nt	-16%
Cc1cc(C)n2ncc(C(=O)Nc3cccc(O)c3)c2n1	10	12%	14%	2%	-18	6%
Cc1cnc(NC(=O)C2(c3ccccc3)CC2)s1	20*	25%	0%	5%	74*	0%
CCCCC(NC(=O)c1ccc(C#N)cc1)C(=O)NCCC (configuration not stated)	nt	38%	nt	2%	nt	21%
Cn1c2ccccc2c(=O)c2c(=O)n(C3CCCCC3)c(-c3ccco3)nc21	-5	4.1µM*	8%	11%	-5	4.7µM*
Cc1nc(N)sc1-c1csc(N(C)c2ccc(O)cc2)n1	23*	21%	?	-1%	66*	49%
c1ccc2c(-c3cc(C4CCNCC4)[nH]n3)cccc2c1	-4	-18%	nt	1%	-3	272%
Cc1cc(C)cc(OCC(=O)NNC(=O)C2CCCO2)c1 (configuration not stated)	6	?	nt	1%	28	41%
CC(C)Sc1ccc([N+](=O)[O-])cc1C(=O)Nc1ccncc1	5	1.2µM*	-1%	-1%	-1	?
Cc1ccc(Cn2ncc3c(N4CCN(c5ccc(C)cc5)CC4)ncnc32)cc1	-5	51%	5%	?	15	?
CCCCCSc1cc(O)c(C(CNC)C(C)C)cc1OC (configuration not stated)	-5	0.47µM*	-4%	-2%	-2	0.41µM*
CC1CCC2(CC1)NC(=O)N(CC(=O)NC(=O)NC1CCCC1)C2=O (configuration not stated)	-2	13µM*	-2%	1%	-14	-14%
O=C(Cn1ncc2c1-c1ccccc1OC2)Nc1ccc(Cl)cn1	-1	26%	-7%	-9%	1	3%
Cc1ccc2cccc(N)c2n1	16	0.93µM*	nt	0%	16	-15%
COc1ccccc1OCc1ccc(C(=O)Nc2ccncc2)o1	-1	-50%	-10%	1%	-3	-14%
SMILES	Cycloheximide cs	Pf growth 96h	NS1 function inh	SARS PLP yeast	Shiga inhibitor	Pf growth 48h
O=C(CCCN1C(=O)S/C(=C\C=C\c2ccccc2)C1=O)Nc1ccc(C(=O)O)cc1	1	?	5%	1%	14	24%
COc1cccc(NC(=O)c2ccc(-n3cccn3)nc2)c1	40*	?	-17%	-8%	26*	79%
Cc1ccc(N2CC(C(=O)Nc3ccc(N4CCOCC4)cc3)CC2=O)cc1C (configuration not stated)	-4	?	19%	3%	-5	7%
COc1ccc(-c2c(C)c3ccc(OCC(C)=O)cc3oc2=O)cc1	49*	12%	-5%	2%	110*	229%
COc1cccc(/C=N/NC(=O)C(=O)N2CCCC2)c1OC	1	18%	0%	2%	-15	9%
CCCn1ccnc1SCC(=O)Nc1c(C)n(C)n(-c2ccccc2)c1=O	nt	-28%	nt	2%	nt	?
COc1ncccc1-c1nnn(-c2ccc(C)cc2)n1	49*	207%	-1%	-1%	131*	170%
C=Cn1cc[n+](CC(=O)c2ccc(Br)s2)c1	5	3.3µM*	11%	19%	-11	?
O=[N+]([O-])c1ccc(NC(=S)NCCc2ccc(F)cc2)cc1	3	5.2µM*	-39%	-87%	13	10µM*
Cc1cccc(C)c1OCc1cc(C(=O)N2CCC(c3ccccc3)CC2)no1	41*	?	-15%	-3%	100*	-12%
CC1(C(=O)Nc2cccc(C(F)(F)F)c2)CO1 (configuration not stated)	2	5%	nt	0%	10	143%
CC(=O)Nc1ccc(SCC(CC(C)C)N2CCN(CCc3ccccc3)CCC2=O)cc1 (configuration not stated)	-5	nt	nt	nt	-9	nt
C=CCN1CCN(C(CC(C)C)c2nnnn2CCOC)CC1 (configuration not stated)	1	20%	-22%	-1%	3	6%
O=C(/C=C/c1ccccc1)NC(N1CCOCC1)C(Cl)(Cl)Cl (configuration not stated)	30*	24%	-5%	1%	42	53%
C/C(=N\Nc1ccc(Cl)c(C(=O)O)c1)c1ccccn1	94*	61%	5%	-4%	138*	56%
CCc1c(C)c2ccc(OCC(N)=O)cc2oc1=O	20*	-23%	-3%	-2%	45	24%
N#Cc1cccc(CN2CCC(=O)N([C@H](CO)Cc3ccccc3)CC2)c1	-1	32%	3%	8%	0	-1%
Cc1csc(NC(=O)CSc2nnc(-c3ccoc3C)n2C(C)c2ccccc2)n1 (configuration not stated)	-1	-46%	0%	1%	-6	?
Cc1cc(C)nc(-n2nc(C)c(Br)c2Nc2ccc(Br)cc2)n1	-1	nt	7%	-1%	-18	3.7µM*
Brc1ccc(C=Nc2ccc3c(c2)OCCOCCOCCO3)s1	-2	324%	11%	-1%	-2	6%

Screens from PubChem BioAssay.
